The text below walks through data of PubChem BioAssay.

The structures appear in SMILES notation. Values without a mark were called inactive. For some of these results: Measured potencies and affinities stand elsewhere. Active and inactive are the calls of the source. Unless noted, the rule behind the calls is not given here.

A short description of experiment [1]: antimalarial activity against Dd2 strain (AID 2302;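 active = growth inhibition above 50% at the single 2 µM test dose, taken to imply half-maximal potency below 2 µM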;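 note: 0% = DMSO untreated growth and 100% = chloroquine plus artemisinin killed control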). Conditions: P. falciparum Dd2 in RBCs, LDH growth readout, 72 h; at 2 µM; hits give high values.
Experiment [2] in a line: HepG2 cytotoxicity, primary screen, cytotoxicity control for P. falciparum antimalarial project, cell-based, ATP luminescence (AID 2303;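 active = inhibition above 50%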;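 note: 0% = DMSO wells and 100% = digitonin-killed cells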). Particulars: HepG2 viability, 24-48 h, at 10 µM, hits give high values.
The target of experiment [3] is L-lactate dehydrogenase (Plasmodium falciparum (isolate CDC / Honduras)) (UniProt Q27743). The experiment in a line: PfLDH activity inhibition – cell lysate, 3D7 strain, counter-screen for P. falciparum growth inhibition project (AID 2304).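 Note: 0% = vehicle and 100% = reference inhibitor.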 Particulars: P. falciparum 3D7 crude extract, LDH APAD/NBT absorbance; at 2 µM; hits give high values.
Chain of L-lactate dehydrogenase (Plasmodium falciparum (isolate CDC / Honduras)) (Q27743 whole entry, looked up): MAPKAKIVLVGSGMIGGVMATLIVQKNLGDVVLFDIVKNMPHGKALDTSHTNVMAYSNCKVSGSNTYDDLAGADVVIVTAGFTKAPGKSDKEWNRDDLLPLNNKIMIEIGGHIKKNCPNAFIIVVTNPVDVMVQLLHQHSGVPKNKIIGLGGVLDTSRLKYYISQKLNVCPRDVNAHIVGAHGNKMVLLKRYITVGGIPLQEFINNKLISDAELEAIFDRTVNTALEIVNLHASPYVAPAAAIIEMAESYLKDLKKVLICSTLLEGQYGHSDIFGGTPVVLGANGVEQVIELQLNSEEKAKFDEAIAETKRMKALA
Experiment [4] is described as follows: inhibition of 3D7 malaria parasite growth – strain 3D7 (AID 2306).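 Note: 0% = DMSO wells and 100% = chloroquine plus artemisinin control wells.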 Particulars: P. falciparum 3D7 erythrocytic growth, LDH absorbance, 72 h; at 2 µM; hits give high values.
The target in experiment [5] is Calcium-dependent protein kinase 1 (Plasmodium falciparum (isolate 3D7)) (UniProt P62344). The experiment in a line: PfCDPK1 kinase inhibitors, biochemical, TCAMS library (AID 1159585; cut-off not given, nearly all actives have IC50 up to about 0.98 µM;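 note: inhibitors leave more ATP so luminescence rises with inhibition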). Particulars: recombinant PfCDPK1, Kinase-Glo ATP depletion luminescence.
Chain of Calcium-dependent protein kinase 1 (Plasmodium falciparum (isolate 3D7)) (P62344 whole entry, looked up): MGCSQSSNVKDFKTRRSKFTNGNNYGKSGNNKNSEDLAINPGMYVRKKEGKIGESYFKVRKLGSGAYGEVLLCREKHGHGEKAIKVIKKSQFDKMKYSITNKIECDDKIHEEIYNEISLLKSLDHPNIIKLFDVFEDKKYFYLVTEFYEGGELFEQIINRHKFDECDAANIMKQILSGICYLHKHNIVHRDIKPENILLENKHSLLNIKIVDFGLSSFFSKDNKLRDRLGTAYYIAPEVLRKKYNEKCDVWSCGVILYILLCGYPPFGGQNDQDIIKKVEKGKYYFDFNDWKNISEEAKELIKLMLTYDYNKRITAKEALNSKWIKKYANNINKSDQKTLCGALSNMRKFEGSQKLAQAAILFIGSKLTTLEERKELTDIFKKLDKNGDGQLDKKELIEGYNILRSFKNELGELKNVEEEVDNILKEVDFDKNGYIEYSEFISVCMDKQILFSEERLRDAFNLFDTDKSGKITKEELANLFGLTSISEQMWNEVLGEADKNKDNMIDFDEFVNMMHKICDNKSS
The target of experiment [6] is Plasmodium falciparum protein kinase 6 (PK6, PF3D7_1337100) (UniProt Q8IDW1). Kind of experiment: PfPK6 kinase inhibitors, biochemical, TCAMS library (AID 1159586). Conditions: recombinant PfPK6, Kinase-Glo ATP depletion luminescence.
Chain of Plasmodium falciparum protein kinase 6 (PK6, PF3D7_1337100) (Q8IDW1 1-305): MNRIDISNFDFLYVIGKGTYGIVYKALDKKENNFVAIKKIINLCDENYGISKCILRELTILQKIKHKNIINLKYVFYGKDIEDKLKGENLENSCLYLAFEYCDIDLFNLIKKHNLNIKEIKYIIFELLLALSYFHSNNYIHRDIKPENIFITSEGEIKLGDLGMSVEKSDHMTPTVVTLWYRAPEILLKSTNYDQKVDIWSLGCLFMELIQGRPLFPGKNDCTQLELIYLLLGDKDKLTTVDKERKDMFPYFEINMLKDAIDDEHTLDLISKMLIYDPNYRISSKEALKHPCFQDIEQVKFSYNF
The target of experiment [7] is Protein kinase 7 (PK7), Plasmodium falciparum 3D7 (PF3D7_0213400) (UniProt Q7YTF7). The experiment in a line: inhibition of Plasmodium PK7 catalytic activity – biochemical, TCAMS antimalarial set, Kinase-Glo luminescence (AID 1159587). Conditions: recombinant PfPK7, Kinase-Glo ATP depletion luminescence.
Chain of Protein kinase 7 (PK7), Plasmodium falciparum 3D7 (PF3D7_0213400) (Q7YTF7 1-343): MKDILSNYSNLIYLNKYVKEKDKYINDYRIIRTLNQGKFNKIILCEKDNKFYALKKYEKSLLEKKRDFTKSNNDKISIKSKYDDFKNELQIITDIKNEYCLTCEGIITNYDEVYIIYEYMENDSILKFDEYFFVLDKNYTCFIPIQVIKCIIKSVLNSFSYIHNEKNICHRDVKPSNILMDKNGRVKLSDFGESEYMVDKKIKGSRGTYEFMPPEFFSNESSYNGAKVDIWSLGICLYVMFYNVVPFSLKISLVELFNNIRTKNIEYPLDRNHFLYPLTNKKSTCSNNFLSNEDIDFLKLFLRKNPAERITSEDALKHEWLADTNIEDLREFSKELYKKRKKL
For experiment [8], the target named is Calcium-dependent protein kinase 4 (Plasmodium falciparum (isolate 3D7)) (UniProt Q8IBS5). The experiment in a line: PfCDPK4 kinase inhibitors, biochemical, TCAMS library (AID 1159588; cut-off not given, nearly all actives have IC50 up to about 0.91 µM). Particulars: recombinant PfCDPK4, Kinase-Glo ATP depletion luminescence.
Chain of Calcium-dependent protein kinase 4 (Plasmodium falciparum (isolate 3D7)) (Q8IBS5 whole entry, looked up): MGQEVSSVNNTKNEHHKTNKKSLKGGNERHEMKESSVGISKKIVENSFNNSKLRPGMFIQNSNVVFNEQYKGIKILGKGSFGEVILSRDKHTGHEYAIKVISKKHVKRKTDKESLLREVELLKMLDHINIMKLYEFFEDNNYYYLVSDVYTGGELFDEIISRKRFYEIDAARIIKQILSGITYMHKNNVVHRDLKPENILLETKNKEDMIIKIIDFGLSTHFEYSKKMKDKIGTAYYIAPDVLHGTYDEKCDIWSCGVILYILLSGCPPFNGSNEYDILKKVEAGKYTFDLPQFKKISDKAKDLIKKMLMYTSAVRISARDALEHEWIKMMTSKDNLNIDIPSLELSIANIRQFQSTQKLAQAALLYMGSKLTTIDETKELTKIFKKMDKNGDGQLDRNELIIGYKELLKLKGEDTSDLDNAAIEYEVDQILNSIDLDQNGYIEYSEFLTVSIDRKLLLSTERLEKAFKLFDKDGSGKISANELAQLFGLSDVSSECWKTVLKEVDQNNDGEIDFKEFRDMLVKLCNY

As for `O=S(=O)(NC1CCN(c2ccnc3ccccc23)C1)c1ccc(OC(F)(F)F)cc1` (stereo not given), the growth inhibition was -1% in experiment [1] and 88% (active) in experiment [4]. The inhibition in experiment [2] was 34%; in experiment [3], 5%. Moreover, the result in experiment [5], in experiment [6], in experiment [7] and in experiment [8] was inactive.
Consider `CCCC(C)NC(=O)[C@H](CC1CCCCC1)NC(=O)c1ccc(O)c(-c2cccc(C(F)(F)F)c2)c1` (stereo not given in full), for which the results for the growth inhibition in experiment [1] and in experiment [4] were 98% (active) and 100% (active), respectively. Also, the values for the inhibition in experiment [2] and in experiment [3] were -5% and 5%, respectively. Besides, the outcome in experiment [5], in experiment [6], in experiment [7] and in experiment [8] was inactive.
In the case of `O=c1cc(NCCCNCc2cc3c(Cl)cccc3s2)[nH]c2ccccc12`, the growth inhibition in experiment [1] was 57% (active); in experiment [4], 102% (active). For the same molecule, the inhibition in experiment [2] is 6%; in experiment [3] it was -7%. Further, the result in experiment [5], in experiment [6], in experiment [7] and in experiment [8] was inactive.
Regarding `COc1cc(-c2cc3cc(Cl)c(Cl)cc3[nH]2)ccc1C(=O)NCCC1CCCN1C` (stereo not given), the growth inhibition was 41% in experiment [1] and 91% (active) in experiment [4]. The inhibition in experiment [2] was 20%; in experiment [3], -5%. Also, the outcome in experiment [5], in experiment [6], in experiment [7] and in experiment [8] was inactive.
Consider `CN1CCN(c2cc(-c3cccnc3)nc(-c3ccncc3)n2)CC1`, for which the results for the growth inhibition in experiment [1] and in experiment [4] were 89% (active) and 100% (active), respectively. Besides, the inhibition in experiment [2] was 11%; in experiment [3], 1%. Moreover, the outcome in experiment [5], in experiment [6], in experiment [7] and in experiment [8] was inactive.
With `O=C(/C=C/c1ccc(Cl)c(Cl)c1)NCCCCCN1CCC(c2c[nH]c3c(-c4ccccc4)cccc23)CC1`, the results for the growth inhibition in experiment [1] and in experiment [4] were 40% and 99% (active), respectively. Besides, the inhibition in experiment [2] is 74% (active); in experiment [3] it was -2%. Besides, the result in experiment [5], in experiment [6], in experiment [7] and in experiment [8] was inactive.
As to `COc1cc(Cc2cnc(N)nc2N)cc(OCc2cccc(C(=O)O)c2)c1OC`, the growth inhibition in experiment [1] was -3%; in experiment [4], 92% (active). Further, the figures for the inhibition in experiment [2] and in experiment [3] were 8% and 4%, respectively. The outcome in experiment [5], in experiment [6], in experiment [7] and in experiment [8] was inactive.
As for `O=[N+]([O-])c1ccccc1C=NNc1ccnc2cc(Cl)ccc12`, the growth inhibition was 89% (active) in experiment [1] and 101% (active) in experiment [4]. Also, the results for the inhibition in experiment [2] and in experiment [3] were -5% and 3%, respectively. Besides, the result in experiment [5], in experiment [6], in experiment [7] and in experiment [8] was inactive.
As to `COc1cc2nc(N3CCC(CNC(=O)c4ccc(NC(=O)c5ccc(Cl)cc5)cc4)CC3)nc(N)c2cc1OC`, the results for the growth inhibition in experiment [1] and in experiment [4] were 100% (active) and 101% (active), respectively. For the same molecule, the inhibition in experiment [2] was 98% (active); in experiment [3], 0%. The outcome in experiment [5], in experiment [6], in experiment [7] and in experiment [8] was inactive.
`CCc1ccc(NC(=O)c2ccc(CN3CCCN(Cc4cccc(C)c4)CC3)cc2)cc1`: the growth inhibition in experiment [1] was -4%; in experiment [4], 80% (active). In addition, the inhibition in experiment [2] was 53% (active); in experiment [3], 1%. The outcome in experiment [5], in experiment [6], in experiment [7] and in experiment [8] was inactive.
Consider `CC(CN1CCN(C)CC1)C(=O)Nc1ccc(-c2ccc(-c3nc4ccc(C(F)(F)F)cc4[nH]3)cc2)cc1` (stereo not given), for which the growth inhibition in experiment [1] was 100% (active); in experiment [4] it was 101% (active). The inhibition was 19% in experiment [2] and -8% in experiment [3]. Besides, the result in experiment [5], in experiment [6], in experiment [7] and in experiment [8] was inactive.
For `Cc1nc(-c2ccc3c(c2)CCN(CCC2CCC(NC(=O)c4cc5cccc(Cl)c5[nH]4)CC2)CC3)no1` (stereo not given), the figures for the growth inhibition in experiment [1] and in experiment [4] were 46% and 100% (active), respectively. For the same molecule, the inhibition is 36% in experiment [2] and 2% in experiment [3]. Further, the result in experiment [5], in experiment [6], in experiment [7] and in experiment [8] was inactive.
Consider `CN(c1ccc(C(=O)N[C@@H](CCC(=O)O)C(=O)O)cc1)S(=O)(=O)c1ccc2nc(N)[nH]c(=O)c2c1`, for which the growth inhibition in experiment [1] was 3%; in experiment [4], 97% (active). For the same molecule, the inhibition in experiment [2] is 16%; in experiment [3], 2%. For the same molecule, the outcome in experiment [5], in experiment [6], in experiment [7] and in experiment [8] was inactive.
Regarding `COc1ccc2[nH]c(C(=O)Nc3cccc(-c4ccc(CN(C)C)cc4)c3)cc2c1`, the figures for the growth inhibition in experiment [1] and in experiment [4] were 34% and 100% (active), respectively. Moreover, the inhibition is 23% in experiment [2] and 3% in experiment [3]. Moreover, the outcome in experiment [5], in experiment [6], in experiment [7] and in experiment [8] was inactive.
`Cc1ccccc1Nc1nc(Nc2ccccc2)c2ccccc2n1`: the figures for the growth inhibition in experiment [1] and in experiment [4] were 21% and 103% (active), respectively. The inhibition was 19% in experiment [2] and -8% in experiment [3]. The result in experiment [5], in experiment [6], in experiment [7] and in experiment [8] was inactive.
In the case of `CCN(c1ccc(F)cc1)S(=O)(=O)c1cc(Br)cc2c1N(C(=O)C1CC1)CC2`, the figures for the growth inhibition in experiment [1] and in experiment [4] were 79% (active) and 88% (active), respectively. Besides, the results for the inhibition in experiment [2] and in experiment [3] were -16% and 7%, respectively. Moreover, the outcome in experiment [5], in experiment [6], in experiment [7] and in experiment [8] was inactive.
Consider `Cc1cc(F)ccc1-c1nc(NCC(O)CNCCc2ccccc2)nc2c1ccc(=O)n2-c1c(F)cccc1F` (stereo not given), for which the growth inhibition in experiment [1] and in experiment [4] was 100% (active) throughout. For the same molecule, the inhibition is 25% in experiment [2] and -5% in experiment [3]. Besides, the outcome in experiment [5], in experiment [6], in experiment [7] and in experiment [8] was inactive.
As to `CN1CC[C@@H](Oc2cc(C(=O)NCc3ccc(Cl)c(Cl)c3)ccc2C(F)(F)F)C1`, the growth inhibition was 4% in experiment [1] and 88% (active) in experiment [4]. Moreover, the inhibition in experiment [2] was 8%; in experiment [3] it was 2%. Moreover, the result in experiment [5], in experiment [6], in experiment [7] and in experiment [8] was inactive.
On to `COc1ccc2oc(=O)c(C#N)c(O)c2c1`, for which the figures for the growth inhibition in experiment [1] and in experiment [4] were -4% and 99% (active), respectively. The inhibition in experiment [2] was -2%; in experiment [3] it was 2%. Also, the result in experiment [5], in experiment [6], in experiment [7] and in experiment [8] was inactive.
Consider `CS(=O)(=O)NCCCNCc1ccc(-c2ccc(-c3nc4ccc(F)cc4[nH]3)s2)cc1`, for which the growth inhibition was 30% in experiment [1] and 95% (active) in experiment [4]. Further, the inhibition in experiment [2] was 23%; in experiment [3], 1%. Moreover, the result in experiment [5], in experiment [6], in experiment [7] and in experiment [8] was inactive.
